What follows are compounds tested against Calmodulin-1 (Homo sapiens) (UniProt P0DP23) (assay: CALM1 binders on microarrays, EGTA buffer, profiling panel, biochemical, small-molecule microarray, Cy5-labelled CALM1 (AID 1111;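 further: labelled calmodulin applied in Tris saline Tween buffer holding calcium plus EGTA and DTT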)). Details: Cy5-CALM1 binding fluorescence, higher = more signal.

Row | SMILES | composite z-score
1 | O=C1c2ccccc2[C@](Cc2ccccc2I)(C(=O)NCC(F)(F)F)[C@H](c2ccc(CO)cc2)N1Cc1ccccc1 | 1.4
2 | COc1ccc(C(=O)Nc2ccc3c(c2)[C@]2(O[C@@H](CCO)[C@H]([Si](C)(C)c4ccc(OC)cc4)[C@H]2C)C(=O)N3Cc2ccccc2)cc1 | 0.475
3 | COC(=O)[C@@]1(Cc2ccc(OC)cc2)[C@H]2c3cc(C(=O)N(C)C)n(CCF)c3C[C@H]2CN1C(=O)c1ccccc1 | 2.13
4 | COC(=O)c1c(CC[C@@H](CO)NC(=O)N[C@@H](C)Cn2cc(C3(O)CCCC3)nn2)oc(C(C)=O)c1C(=O)OC | -0.186
5 | CC1=C2[C@@H](CCc3ccccc3)OB(O)C[C@@H]2[C@@H]2C(=O)C=CC(=O)[C@@H]2C1 | 0.281
6 | CCCNC(=O)[C@@]1(Sc2ccc(C)cc2)CC(=O)N(Cc2ccccc2)[C@@H]1c1ccc(CO)cc1I | -0.296
7 | CC(C)C(CO)N1C(=O)[C@@H]2[C@H]3C(=O)OCC=C[C@H]3OC23C=CCN(Cn2nnc4ccccc42)C(=O)[C@@H]13 (stereo partly specified) | -0.323
8 | O=[N+]([O-])c1ccc(C[n+]2ccc(-c3ccc(CO)cc3)cc2)o1 | -0.165
9 | COc1cc(C(O)C2C=CC3C(=O)N(C)C(=O)C3N2NC(=O)OC(C)(C)C)cc(OC)c1OC (stereo unspecified) | 1.34
10 | COc1ccc([Si](C)(C)[C@@H]2[C@@H](CC(=O)N(CCO)Cc3ccccc3)O[C@]3(C(=O)N(C)c4c(Br)cc(C)cc43)[C@H]2C)cc1 | -0.87
11 | COC(=O)[C@@]1(Cc2ccccc2)[C@H]2c3cc(C(=O)N(C)C)n(Cc4ccccn4)c3C[C@H]2CN1C(=O)c1ccccc1 | 1.92
12 | O=C1NC(=O)C2C1C=CC(C(O)CCc1ccccc1)N2Nc1ccccn1 (stereo unspecified) | 0.901
13 | CCOC(=O)C1=CCC(c2cccc(Cl)c2)O1 (stereo unspecified) | -0.314
14 | C=C(COC)C(=O)CC[C@H](OC(=O)c1ccccc1-c1ccccc1C(=O)O)c1ccc(CO)o1 | -0.271
15 | N#Cc1ccc(NN2C(C(O)c3ccco3)C=CC3C(=O)N(c4ccccc4)C(=O)C32)cc1 (stereo unspecified) | 0.144
16 | COC(=O)C(CC#Cc1ccc2c(c1)[C@]1(C(=O)N2)[C@H](C(=O)N2CCc3cc(OC)c(OC)cc3C2)[C@H]2C(=O)O[C@H](c3ccccc3)[C@H](c3ccccc3)N2[C@@H]1c1ccc(OCCO)cc1)C(=O)OC | 1.07

From PubChem BioAssay
